From PubChem BioAssay (NCI)
Compounds without any hit were thinned out: in the full panel of roughly 79,000, 15% have a hit. Values without a mark were called inactive. Activity calls are given as the source filed them. Cut-off read from the data, not from the text of the source: active = growth inhibition above about 70%; inactive = the rest.

Legend:
[1] = NCI Yeast Anticancer Drug Screen. Data for the rad50 strain (AID 155);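 note: 0% = growth of vehicle-only cultures of the same strain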; conditions: S. cerevisiae rad50 strain growth inhibition, active compounds read high
Method in brief: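 Relative growth inhibition (compound vs vehicle) was measured in yeast with a defined repair-gene alteration.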

[2] = NCI Yeast Anticancer Drug Screen. Data for the mec2-1 strain (AID 157); conditions: S. cerevisiae mec2-1 strain, active compounds read high
Method in brief: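 Mutant yeast (mec2-1) grown with compound; growth inhibition relative to vehicle control reported.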

[3] = NCI Yeast Anticancer Drug Screen. Data for the sgs1 mgt1 strain (AID 161);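 note: 0% = growth of cultures given vehicle only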; conditions: S. cerevisiae sgs1 mgt1 strain, active compounds read high
Method in brief: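 Percent growth inhibition was derived by comparing compound-exposed mutant yeast with vehicle-exposed cultures. The strain carries alterations in DNA damage repair.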

[4] = NCI Yeast Anticancer Drug Screen. Data for the cln2 rad14 strain (AID 165);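 note: 0% = growth equal to vehicle treated cultures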; conditions: S. cerevisiae cln2 rad14 strain, active compounds read high
Method in brief: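 Readout is yeast growth inhibition versus vehicle-treated controls, using a strain with cln2 and rad14 alterations exposed to compound.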

[5] = NCI Yeast Anticancer Drug Screen. Data for the bub3 strain (AID 167); conditions: S. cerevisiae bub3 mutant strain, active compounds read high
Method in brief: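 Screening used yeast with an engineered genetic alteration affecting cell cycle control. Compound-exposed cultures were compared with vehicle cultures, and reduced growth was taken as inhibition.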

[6] = NCI Yeast Anticancer Drug Screen. Data for the mlh1 rad18 strain (AID 175); conditions: S. cerevisiae mlh1 rad18 strain growth inhibition, active compounds read high
Method in brief: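 Genetically defined yeast (DNA repair-deficient) exposed to compounds; growth inhibition determined relative to vehicle.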

[7] = at 5.0 µM (retest, dose inferred, filed as 0.5)
[8] = at 50.0 µM (retest, dose inferred, filed as 5.0)

SMILES | growth inhibition [1, 7] | growth inhibition [1, 8] | growth inhibition ([1]; at 50.0 µM) | growth inhibition [2, 7] | growth inhibition [2, 8] | growth inhibition ([2]; at 50.0 µM) | growth inhibition [3, 7] | growth inhibition [3, 8] | growth inhibition ([3]; at 50.0 µM) | growth inhibition [4, 7] | growth inhibition [4, 8] | growth inhibition ([4]; at 50.0 µM) | growth inhibition [5, 7] | growth inhibition [5, 8] | growth inhibition ([5]; at 50.0 µM) | growth inhibition [6, 7] | growth inhibition [6, 8] | growth inhibition ([6]; at 50.0 µM)
C1=C(c2ccccc2)CCc2ccccc21 | 1% | 14% | 12.7% | 5% | -1% | -11.5% | 5% | 14% | -1.95% | 0% | -14% | 50.9% | -3% | 3% | 2.6% | -4% | 3% | 1.5%
CCCCCCCCCCCCCCCCOC(=O)C[n+]1cccc(C(N)=O)c1 | 2% | 50% | 89.8% (active) | 8% | 85% (active) | 94.4% (active) | 27% | 92% (active) | 97.2% (active) | -5% | 22% | 36% | -1% | 79% (active) | 73% (active) | 42% | 82% (active) | 92.3% (active)
CCSC(=O)/C=C1\CN(C(=O)OC(C)(C)C)C1C(=O)OC(C)(C)C (stereo not given) | -23% | -7% | 30.1% | -40% | -9% | 26.9% | -44% | -2% | 56% | -35% | 14% | 72.9% (active) | -57% | 10% | 58.5% | -15% | 12% | 70% (active)
c1ccc(N2CCN(c3ccccc3)C2Cc2c[nH]c3ccccc23)cc1 | 30% | 98% (active) | 99.2% (active) | 19% | 99% (active) | 98.4% (active) | 25% | 98% (active) | 99.4% (active) | 17% | 99% (active) | 92.5% (active) | 61% | 98% (active) | 99.2% (active) | 61% | 99% (active) | 98.9% (active)
Cc1ccc(N2C(c3ccccc3)=CC(=C3C=CC(=O)C=C3)C=C2c2ccccc2)cc1 | 9% | 71% (active) | 94.2% (active) | 12% | 83% (active) | 98.5% (active) | 7% | 83% (active) | 93.7% (active) | -5% | 71% (active) | 78.9% (active) | 7% | 80% (active) | 92.5% (active) | 13% | 89% (active) | 96.8% (active)
COc1cccc2c1C(=O)c1c(O)c3c(c(O)c1C2=O)C[C@@](O)(C(C)=O)C[C@@H]3OC1CC([N+]([O-])(Cc2ccccc2)Cc2ccccc2)C(O)C(C)O1 (stereo not given in full) | 79% (active) | 95% (active) | 75.6% (active) | 30% | 87% (active) | 23.9% | 48% | 88% (active) | 19.2% | 23% | 70% (active) | 22.2% | 32% | 81% (active) | 31.7% | 70% (active) | 92% (active) | 10.8%
Cc1cnc(C#N)c(C#N)n1 | 2% | 10% | 35.6% | -1% | 8% | 5.9% | 2% | 7% | 9.95% | 0% | 7% | 12.2% | -1% | -1% | 13.2% | -3% | 3% | 18.1%
Oc1cc(Br)cc2cc(Cl)cnc12 | 99% (active) | 89% (active) | 84.5% (active) | 97% (active) | 87% (active) | 84.5% (active) | 98% (active) | 93% (active) | 79.8% (active) | 98% (active) | 88% (active) | 80% (active) | 98% (active) | 86% (active) | 83.1% (active) | 98% (active) | 81% (active) | 75.5% (active)
CC[C@H]1CN2CCc3cc(OC)c(OC)cc3[C@@H]2C[C@@H]1C[C@H]1NCCc2cc(OC)c(OC)cc21 | 0% | 12% | -7.4% | -10% | -2% | -4.65% | 1% | 3% | 4% | 1% | 17% | 7.5% | 3% | 0% | 2.55% | 1% | 3% | 8.25%
Cc1ccc(/C=C/C(=O)/C=C/c2ccc(C)o2)o1 | 50% | 97% (active) | 65.8% | 45% | 99% (active) | 71.3% (active) | 49% | 97% (active) | 75% (active) | 42% | 81% (active) | 39% | 47% | 68% | 75% (active) | 62% | 98% (active) | 92.4% (active)
